Assay [1] is described as follows: NCI Yeast Anticancer Drug Screen. Data for the rad50 strain (AID 155).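 Also: 0% = growth of vehicle-only cultures of the same strain.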 The note with it: S. cerevisiae rad50 strain growth inhibition; at 50.0 µM; stronger effect = higher value. A digest of the protocol:
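Yeast carrying a defined DNA repair defect were exposed to test compounds, and growth was compared with vehicle-treated controls to give percent inhibition.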

Assay [2] can be described thus: NCI Yeast Anticancer Drug Screen. Data for the mec2-1 strain (AID 157). The note with it: S. cerevisiae mec2-1 strain, at 50.0 µM, stronger effect = higher value. The method in brief:
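Growth inhibition is read against vehicle-treated controls after compound exposure of the mec2-1 yeast strain, which is defective in DNA damage repair or cell cycle control.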

Assay [3] in a line: NCI Yeast Anticancer Drug Screen. Data for the sgs1 mgt1 strain (AID 161).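 Also: 0% = growth of cultures given vehicle only.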 The note with it: S. cerevisiae sgs1 mgt1 strain, at 50.0 µM, stronger effect = higher value. The method in brief:
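Percent growth inhibition was derived by comparing compound-exposed mutant yeast with vehicle-exposed cultures. The strain carries alterations in DNA damage repair.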

Assay [4] in a line: NCI Yeast Anticancer Drug Screen. Data for the cln2 rad14 strain (AID 165).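 Also: 0% = growth equal to vehicle treated cultures.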 The note with it: S. cerevisiae cln2 rad14 strain, at 50.0 µM, stronger effect = higher value. A digest of the protocol: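 Growth inhibition, relative to vehicle-treated controls, is the read-out. The test organism is a yeast strain with defined genetic alterations, cln2 rad14.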
A short description of assay [5]: NCI Yeast Anticancer Drug Screen. Data for the bub3 strain (AID 167). The note with it: S. cerevisiae bub3 mutant strain, at 50.0 µM, stronger effect = higher value. A digest of the protocol:
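Compounds were applied to a genetically altered yeast strain carrying a cell-cycle control defect. Growth inhibition was scored against vehicle-treated controls.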

Assay [6] can be described thus: NCI Yeast Anticancer Drug Screen. Data for the mlh1 rad18 strain (AID 175). The note with it: S. cerevisiae mlh1 rad18 strain growth inhibition; at 50.0 µM; stronger effect = higher value. The method in brief:
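Cells of a genetically altered yeast strain, deficient in DNA damage repair, were treated with compound. Their growth was then compared with that of vehicle-treated cultures to give inhibition.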

SMILES strings stand for the structures. About 79,000 compounds went through this panel and 15% of them were active in at least one assay; those are over-represented in the sample as a whole. Values without a mark were called inactive. Active and inactive are the calls of the source. Rule as the data show it: active = growth inhibition above about 70%; inactive = the rest.

Regarding `O=S(=O)(O)c1ccccc1/C=N\N=C\c1ccccc1S(=O)(=O)O`, the growth inhibition was 10.8% in assay [1]; 1.85% in assay [2]; 11.7% in assay [3]; 17.4% in assay [4]; -6.4% in assay [5]; 12.8% in assay [6].
Turning to `O=C(O)c1ccccc1C(=O)Cc1ccccc1`, the growth inhibition is -14.7% in assay [1]; -19% in assay [2]; -6.7% in assay [3]; -16% in assay [4]; -29.6% in assay [5]; -9.6% in assay [6].
Turning to `C=CCNc1ccc(C)cc1`, the growth inhibition in assay [1] is 16.5%; in assay [2], -8.15%; in assay [3], 20.1%; in assay [4], 13.4%; in assay [5], -5%; in assay [6] it was 20.4%.
Consider `C(#Cc1ccccc1)SC1=C(c2ccccc2)S/C(=C(\SC#Cc2ccccc2)c2ccccc2)S1`, for which the growth inhibition was 9.6% in assay [1]; 7.7% in assay [2]; -29.4% in assay [3]; 10.9% in assay [4]; -21.1% in assay [5]; -30.8% in assay [6].
Consider `COc1cc(C(=O)n2c(=O)oc(=O)c3cc([N+](=O)[O-])ccc32)cc(OC)c1OC`, for which the growth inhibition in assay [1] is -15.4%; in assay [2] it was -6.15%; in assay [3] it was -16.4%; in assay [4], -6.65%; in assay [5] it was 1.6%; in assay [6], 2.2%.
`Cc1c(N)cc2c(c1N)C(C)(C)CC2(C)C`: the growth inhibition in assay [1] was 1.35%; in assay [2] it was -2.2%; in assay [3], -0.4%; in assay [4], -6.35%; in assay [5] it was 11.1%; in assay [6], -4.6%.
For `CCCCCCCCCCCCCCCCCC(=O)OC(C(O)C=O)C(O)C(O)CO` (stereo not drawn), the growth inhibition is 12.6% in assay [1]; 16.3% in assay [2]; 22.2% in assay [3]; 23.9% in assay [4]; -5.55% in assay [5]; 45.8% in assay [6].
On to `CC(C)(Br)C(=O)N1CCN(C(c2ccccc2)c2ccccc2)CC1`, for which the growth inhibition in assay [1] was 3.15%; in assay [2], 8.2%; in assay [3] it was 2.3%; in assay [4], -0.15%; in assay [5], -0.3%; in assay [6], 14.7%.
Take `C[C@]1(CO)CCC[C@@]2(C)C1CC[C@H]1CC3C[C@]12CC[C@]3(C)O` (stereo partly drawn): the growth inhibition was 47.2% in assay [1]; 8% in assay [2]; 41.2% in assay [3]; 28.4% in assay [4]; 32.6% in assay [5]; 54.3% in assay [6].
Regarding `CCN1CCCC(C#N)(c2ccccc2)CC1` (stereo not drawn), the growth inhibition in assay [1] was 14.1%; in assay [2] it was 7.45%; in assay [3], 14.5%; in assay [4] it was 8.9%; in assay [5], 3.2%; in assay [6], -4.1%.
Consider `CCCC[N+](CCCC)(CCCC)CC(=O)[O-]`, for which the growth inhibition was 5.7% in assay [1]; -3.1% in assay [2]; -19.8% in assay [3]; -45.1% in assay [4]; -8.3% in assay [5]; -24.6% in assay [6].
In the case of `CC(C)(CO[C@H]1C[C@H]2CC[C@@]1(C)C2(C)C)[N+](=O)[O-]`, the growth inhibition is 25.4% in assay [1]; -7% in assay [2]; 50% in assay [3]; -17.4% in assay [4]; 12.9% in assay [5]; 18.4% in assay [6].
Take `N#CCCN1CCCSC1=S`: the growth inhibition in assay [1] is 6.15%; in assay [2], 17.1%; in assay [3] it was 4.2%; in assay [4] it was 4.05%; in assay [5], -3.1%; in assay [6] it was 1.7%.
Take `c1ccc(-n2nnnc2-c2nnnn2-c2ccccc2)cc1`: the growth inhibition in assay [1] is -7.35%; in assay [2], -5.2%; in assay [3], -1.5%; in assay [4] it was -18.7%; in assay [5] it was 20.7%; in assay [6], -11%.
Turning to `COc1cccc2c1[C@H]1CO[C@H]3C4C[C@H](C(=O)O)C([C@@H](C2)N13)N4C` (stereo partly drawn), the growth inhibition in assay [1] was 3.25%; in assay [2], 4.4%; in assay [3] it was 8.35%; in assay [4] it was -12.1%; in assay [5], -4.7%; in assay [6], -2.5%.
In the case of `Cc1nc2ccccc2o1`, the growth inhibition in assay [1] was 19.9%; in assay [2] it was 39.5%; in assay [3], 13.1%; in assay [4] it was 14.9%; in assay [5], -1.6%; in assay [6], -10.4%.
Turning to `COc1ccc(NC(=O)Oc2ccc(OC)cc2)cc1`, the growth inhibition is 5.75% in assay [1]; 12.2% in assay [2]; 0.75% in assay [3]; 11.2% in assay [4]; 5.5% in assay [5]; -16.1% in assay [6].
Take `Clc1cccc(C2N3CCCCC3[C@@H]3c4[nH]c5ccccc5c4CCN23)c1` (stereo partly drawn): the growth inhibition in assay [1] is -0.75%; in assay [2], -1.85%; in assay [3], -1.95%; in assay [4] it was 3.1%; in assay [5], 10.9%; in assay [6] it was 1.7%.
Take `O=c1[nH]c(CCCc2ccccc2)c(Br)c(=O)[nH]1`: the growth inhibition in assay [1] is -1.5%; in assay [2], -7.65%; in assay [3], 3.35%; in assay [4], -4.35%; in assay [5], 15.1%; in assay [6], 24.4%.
For the compound `Fc1ccc(C(=C(c2ccc(F)cc2)c2ccc(F)cc2)c2ccc(F)cc2)cc1`, the growth inhibition is 45.5% in assay [1]; -15.2% in assay [2]; 36.9% in assay [3]; 9.55% in assay [4]; 0.1% in assay [5]; 7% in assay [6].
Regarding `Cc1cccc(C[P+](C/C=C/c2ccccc2)(c2ccccc2)c2ccccc2)c1`, the growth inhibition in assay [1] is 98.8% (active); in assay [2], 99.7% (active); in assay [3] it was 99.7% (active); in assay [4], 99% (active); in assay [5], 99.5% (active); in assay [6], 99.5% (active).
Regarding `COC(=O)C1(CC(=O)c2ccc(C)cc2)NC(=S)NC(=O)C1C#N` (stereo not drawn), the growth inhibition was -4.7% in assay [1]; -4.8% in assay [2]; -30.1% in assay [3]; -8.65% in assay [4]; -34.6% in assay [5]; -0.85% in assay [6].
For the compound `CCOC(=O)NNC(=O)c1ccccc1N(C)C`, the growth inhibition in assay [1] is -12.4%; in assay [2], -18.6%; in assay [3] it was -7.05%; in assay [4], -13.7%; in assay [5] it was 25.1%; in assay [6] it was -4.45%.
`CN(C)Cc1cc(C(=O)/C=C/c2c(Cl)cccc2Cl)cc(CN(C)C)c1O`: the growth inhibition in assay [1] is -32%; in assay [2], -17.6%; in assay [3] it was -3%; in assay [4] it was -31.2%; in assay [5] it was -0.75%; in assay [6] it was -18.9%.
As for `CCOC(=O)C(CC)C1=CCCCC1` (stereo not drawn), the growth inhibition was -21% in assay [1]; -48.7% in assay [2]; -11.2% in assay [3]; 12.3% in assay [4]; -11.2% in assay [5]; -8.55% in assay [6].
For `CNOCc1ccc(C(=O)NC(C)C)cc1`, the growth inhibition in assay [1] was 12.2%; in assay [2], 17.6%; in assay [3] it was 2.8%; in assay [4], -30.9%; in assay [5], 11.7%; in assay [6] it was 17.5%.
As to `Cc1cccc(CN)n1`, the growth inhibition was -2.55% in assay [1]; -29.2% in assay [2]; 17.4% in assay [3]; 4.05% in assay [4]; -5.85% in assay [5]; 2.15% in assay [6].
Consider `O=C(O)CCc1nc2c(n1Cc1ccccc1)C(=O)c1ccccc1C2=O`, for which the growth inhibition in assay [1] was 28.4%; in assay [2], 21.3%; in assay [3], 43.3%; in assay [4], 44.7%; in assay [5] it was 41.1%; in assay [6], 13%.
Regarding `COc1cc(Nc2nc3ccccc3nc2C(=O)O)cc(OC)c1OC`, the growth inhibition in assay [1] is -26.2%; in assay [2], -9.45%; in assay [3], -16.1%; in assay [4], 2.5%; in assay [5], 16.9%; in assay [6], -45.4%.
Turning to `ClC1C2C=CC(C2)C12OCCO2` (stereo not drawn), the growth inhibition in assay [1] was 2.35%; in assay [2], 11.7%; in assay [3], -1.6%; in assay [4] it was 6.85%; in assay [5], -10.7%; in assay [6], -18.4%.
As for `Cc1cccc(C(C)(C)C)c1NC(=O)C(=O)C(C(=O)/C=C\c1ccccc1)C1OC(=O)c2ccccc21` (stereo not drawn), the growth inhibition in assay [1] was 7.4%; in assay [2] it was -4.95%; in assay [3], 12.3%; in assay [4], 30.4%; in assay [5], 13.8%; in assay [6], 6.1%.
Turning to `COc1cc(O)c2c(c1)C(=O)C1=C(C2=O)C(O)C[C@@](C)(O)C1` (stereo partly drawn), the growth inhibition is 89.2% (active) in assay [1]; 90.2% (active) in assay [2]; 92% (active) in assay [3]; 75.5% (active) in assay [4]; 91.2% (active) in assay [5]; 90% (active) in assay [6].
Regarding `O=C1CCCC(C(Sc2ccccc2)(Sc2ccccc2)Sc2ccccc2)C1` (stereo not drawn), the growth inhibition in assay [1] is 62.2%; in assay [2], 5.1%; in assay [3] it was 65.2%; in assay [4] it was 37.6%; in assay [5], 21.9%; in assay [6], 81.3% (active).
Regarding `CC(C)NS(=O)(=O)c1ccccc1`, the growth inhibition in assay [1] was 19.4%; in assay [2], -3.1%; in assay [3], 10.6%; in assay [4], 6.75%; in assay [5], 0.6%; in assay [6] it was 26.9%.
For `O=c1c2ccccc2nc(-c2ccc(Br)cc2)n1NC1OC(CO)C(O)C(O)C1O` (stereo not drawn), the growth inhibition in assay [1] was 7.05%; in assay [2], 3.05%; in assay [3], 5.2%; in assay [4], -2.2%; in assay [5], -9.15%; in assay [6] it was 12.6%.
For the compound `COC(=O)c1nc2n[nH]c(N)c2c2c1CCCCCCCCCC2`, the growth inhibition in assay [1] was 7.35%; in assay [2], 15.6%; in assay [3], -5.65%; in assay [4], -13.6%; in assay [5], 1.4%; in assay [6], 12.1%.
As to `CSc1ncc2c(C#N)c3sc4ccccc4n3c(=O)c2n1`, the growth inhibition in assay [1] is 14.8%; in assay [2], -8.05%; in assay [3], 32.4%; in assay [4], 12.4%; in assay [5], 26.5%; in assay [6], -21.1%.
On to `COC1=NS(=O)(=O)C2(O1)c1ccccc1-c1ccccc12`, for which the growth inhibition in assay [1] was 15.2%; in assay [2] it was 17.2%; in assay [3] it was 11.4%; in assay [4] it was 13.2%; in assay [5] it was 25.8%; in assay [6] it was 12.3%.

(Values after PubChem BioAssay (NCI).)
